A selection: hits, their analogues and other compounds. The true share with any hit is near 7.5%.
FBPA Giardia inh – Giardia lamblia aldolase inhibition. Potency, µM (highest dose often 59.6 µM), for the others: at the highest dose activity, negative = inhibition, most hits filed as inhibitors. purified Giardia FBPA. 0.71% of 290,000 active. A8B2U2; note: potency is the fitted concentration of half-maximal effect; nearly all actives have a fitted effect of over 55% in size
Target sequence (A8B2U2 whole entry, looked up): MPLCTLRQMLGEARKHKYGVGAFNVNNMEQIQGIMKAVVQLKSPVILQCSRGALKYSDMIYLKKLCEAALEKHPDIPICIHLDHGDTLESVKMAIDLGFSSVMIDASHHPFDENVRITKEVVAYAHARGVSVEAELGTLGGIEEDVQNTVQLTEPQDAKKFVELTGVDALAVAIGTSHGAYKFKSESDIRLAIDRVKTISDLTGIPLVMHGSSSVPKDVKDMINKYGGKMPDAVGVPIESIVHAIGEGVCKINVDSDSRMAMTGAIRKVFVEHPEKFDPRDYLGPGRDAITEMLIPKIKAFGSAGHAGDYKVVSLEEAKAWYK
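40 nM FBPA preincubated 10 min at RT with compound (up to 57.5 uM final), then substrate plus GAPDH/TPI/NAD/arsenate coupling and diaphorase/resazurin added. Fluorescence read after 20 min at RT, 525/598 nm.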
VACV mCherry inh – inhibitors of vaccinia virus infection (mCherry reporter signal); Vaccinia virus mCherry reporter infection, fluorescence; 0.63% of 310,000 active; Potency, µM (series often up to 36.5 µM), without a hit: at the top dose activity change, negative = inhibition, actives largely listed as inhibitors; AID 720579; calls by dose curve; tested in A549 cells; note: potency is the fitted concentration of half-maximal effect; nearly all actives have a fitted effect of over 35% in size
HCMV inh – blocks human cytomegalovirus replication | activity change, negative = inhibition, % at 57.5 µM | 4.5% of 410,000 active | HFF cells, HCMV-luciferase reporter, 72 h; active compounds read low | AID 1259415; in the data active = activity change below about -60%; inconclusive = no clear call, values can overlap the other calls; inactive = above about -39%
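Compounds were evaluated in HFFs infected with an HCMV luciferase reporter virus (MOI 1 PFU/cell). Luciferase in lysates collected 72 h post infection served as the replication measure.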
Vaccinia Venus – vaccinia inhibition (Venus reporter); Potency, µM (top dose mostly 36.5 µM), inactives show at the highest dose activity change, negative = inhibition, hits mostly inhibitors; 0.46% of 330,000 active; Vaccinia virus Venus reporter expression, fluorescence; AID 720580; calls by dose curve; tested in A549 cells; note: potency is the fitted concentration of half-maximal effect; nearly all actives have a fitted effect of over 30% in size
FMDV antiviral – foot and mouth disease virus antiviral activity; Potency, µM (series often up to 57.9 µM), for the others: at the top dose activity change, negative = inhibition, hits mostly inhibitors; FMDV antiviral cell-based qHTS; AID 1159524; 1.2% of 410,000 active; calls by dose curve; tested in HEK293T cells; note: read-out not given here; potency is the fitted concentration of half-maximal effect; nearly all actives have a fitted effect of over 45% in size
HCV inh – blocks hepatitis C virus. Huh7.5.1 HCVcc-Cre infection, luciferase reporter, 44 h. Potency, µM (doses to about 41.8 µM), without a hit: at the highest dose activity change, negative = inhibition, usual class: inhibitors. 3.4% of 340,000 active. AID 651820; note: potency is the fitted concentration of half-maximal effect
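Reporter virus HCVcc-Cre (~0.5 moi) infects cells exposed to compound; seeding density 1,000 cells/well with 4 h settling beforehand. Luminescence, 15 sec read, taken 44 h post-infection following a 15 min RT substrate incubation.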
* hit, by the source's call; i = inactive; ? = inconclusive; . = not tested or not shown; + = active, no number; ! = not confirmed by another sample; [ ] = another dose, or the depositor's remark. Unless noted, calls come from the whole dose curve; as a rule, active = well fitted curve in the direction sought with a large enough effect; inconclusive = small, poorly fitted or top-dose-only effect, or another doubt; inactive = no such curve, though single readings can be large; an effect the other way counts as inactive or inconclusive. % is set by controls: 0 for no effect and ±100 for the full control effect.

SMILES | FBPA Giardia inh | VACV mCherry inh | HCMV inh | Vaccinia Venus | FMDV antiviral | HCV inh
COc1ccc2nc(SCC(=O)Nc3c(C)cccc3C)[nH]c2c1 | -3% | -12% | -39 | -12% | -21% | -2%
O=C(Cc1ccc(Cl)cc1)NC1CC(=O)N(c2ccc3c(c2)OCCO3)C1 (stereo not given) | . | -9% | 21 | -3% | 3% | .
CCn1c(C(=O)N2CCc3ccccc3C2)cc2oc3ccccc3c21 | -4% | . | -17 | . | -6% | -28%
COc1ccc(S(=O)(=O)N(CC(=O)Nc2cccnc2)c2ccc(Cl)cc2)cc1 | . | -10% | -104* | -9% | -6% | .
O=C(O)CN1C(=O)/C(=C\c2ccccc2OCc2ccc(Cl)cc2Cl)SC1=S | 5% | -1% | -32 | -14% | 25µM* | 30%
COc1ccc(N/C(C)=C2/C(=O)C(=O)N(CCO)C2c2ccc([N+](=O)[O-])cc2)cc1 (stereo not given) | -6% | . | -99* | -2% | -16% | -7%
OC(c1ccc2c(c1)CN(Cc1ccc3nsnc3c1)CCO2)C1CCCCC1 (stereo not given) | . | -10% | . | -2% | -10% | .
CN(CCCC1CCCC1)C(=O)CC1C(=O)NCCN1Cc1cccc(F)c1F (stereo not given) | . | -21% | -28 | -15% | -26% | 17%
COc1ccc(C(=O)Nc2ccc3c(c2)CCCN3C(=O)c2cccs2)c(OC)c1 | . | -24% | ? | -22% | ? | -18%
CCn1c(/C=C2\C(=O)Nc3ccccc32)nc2ccccc2c1=O | 0% | -29% | -33 | -18% | 22µM* | ?
COc1ccc(-n2ncc(C(=O)NCCc3ccsc3)c2C2CCN(C(=O)OC(C)(C)C)CC2)cc1 | . | -12% | + | -1% | 11% | .
Cc1c(C(=O)NCc2ccc(F)cc2)sc2ncnc(NCC3CCCO3)c12 (stereo not given) | . | -19% | . | -6% | -13% | .
O=C1C(Cl)=C(Nc2ccc(O)cc2)C(=O)c2ccccc21 | ? | ? | -99* | ? | 32µM* | ?
Nc1n[nH]c(-c2ccc(Br)cc2)c1Cl | 0% | ? | -109* | ? | -5% | -9%
COC(=O)c1ccc(OC(=O)CS(=O)c2ccccc2[N+](=O)[O-])cc1 (stereo not given) | -7% | -21% | 10 | -2% | 5% | 12%
O=C(Cc1c(Cl)cccc1Cl)Nc1ccncc1 | . | . | 6 | . | -25% | -12%
CC(C)(C)OC(=O)N(CCc1ccccc1)Cc1ccc(OCc2cccc(NC(=O)C3CCCC3)c2)cc1 | . | 0% | -4 | -11% | -24% | -17%[8.37 µM]
CCCCN(CCCNC(=O)c1cc(Nc2cccc(SC)c2)nc2ccccc12)Cc1ccccc1 | . | ? | -99* | ? | 0% | .
O=C(CNC(=O)c1cccc(F)c1)N/N=C/c1cc(Br)ccc1OC(=O)/C=C/c1ccco1 | -20% | . | -101* | . | -16% | 7.9µM*
N#Cc1ccc(OCC(O)CN2CCN(c3ncc(C(F)(F)F)cc3Cl)CC2)cc1 (stereo not given) | 4% | ? | -72* | -8% | -29% | ?
O=C(Nc1nnc(SCc2cc(=O)c3ccccc3[nH]2)s1)c1ccccc1 | . | -8% | -18 | -9% | ? | .
CCCSc1cc(N2CCN(C)CC2)nc(-c2ccc(OC)cc2)n1 | 5% | . | -35 | ? | -5% | 14µM*
CC(C)(C)c1ccc(C(O)CCCN2CCC(C(O)(c3ccccc3)c3ccccc3)CC2)cc1 (stereo not given) | 1% | 13µM* | -24 | 11µM* | ? | 2%[8.37 µM]
CCCC(=O)C1=C(c2ccc(C)c(C)c2)N(C(=O)CCC)n2c(CC)nnc2S1 | . | ? | -76* | ? | -23% | .
O=C(CN1CCCCC1)NCC(=O)Nc1ccc(Br)cc1C(=O)c1ccccc1 | 8% | . | 13 | . | -23% | 11µM*
SMILES | FBPA Giardia inh | VACV mCherry inh | HCMV inh | Vaccinia Venus | FMDV antiviral | HCV inh
COc1ccc(NC(=O)C2(C)CCN2Cc2ccccc2Cl)cc1OC (stereo not given) | . | i | -22 | -17% | ? | .
CCOC(=O)c1c(C)[nH]c(C(=O)OCC(O)=C(C#N)c2nc3ccccc3[nH]2)c1C | . | -7% | 17 | -17% | 9% | -14%
Nc1ccc(/C=C/c2ccnc3ccccc23)cc1[N+](=O)[O-] | . | 14% | . | -7% | . | .
Cc1cccc(C(=O)NCC(=O)N2CCN(c3ccccn3)CC2)c1 | . | -8% | -104* | -15% | 11% | 35%
COc1ccc(C(=O)N(Cc2ccco2)Cc2cccs2)c(O)c1 | 13% | . | 3 | . | 84% | -14%
Cn1c(-c2ccc(S(=O)(=O)N3CCCC3)cc2)csc1=Nc1ccc(Cl)c(Cl)c1 | . | -18%[7.34 µM] | -62* | -26%[7.34 µM] | 0% | .
COc1ccc(-c2coc3c(C(=O)NCc4ccc(OC)c(OC)c4)cccc23)c(C)c1 | . | -2% | -75* | -24% | ? | .
CCOc1ccc(NCc2cccn2-c2nnc(N3CCC(C(=O)NCCc4ccc(OC)c(OC)c4)CC3)s2)cc1 | . | -13% | -85* | ? | 22µM* | .
Cc1cccc(OCC(=O)Nc2cccc(C(=O)OCc3cc(=O)n4c(C)csc4n3)c2)c1 | . | -18% | -61* | -19% | -18% | .
CCOc1cc(/C=C/C(=O)c2ccc(OC)c(CN3CCOCC3)c2)cc(Br)c1O | ? | 11µM* | -98* | 184% | -3% | ?
O=S(=O)(CCc1nc2ccccc2[nH]1)c1ccc(Cl)cc1 | 0% | ? | -61* | 1% | -6% | 2%
Cn1nnnc1SCCNCc1cc(Br)ccc1OCc1ccccc1Cl | . | -24% | -69* | -28% | ? | .
CCN(CCCNC(=O)Cn1ncc2c([nH]c3ccc(C)cc32)c1=O)c1ccccc1 | 6% | -7% | ? | -3% | -12% | 17%
COc1ccc(CCN2CCC(CNC(=O)c3cnn(-c4ccc(C)cc4)c3C3CCN(C(=O)OC(C)(C)C)CC3)CC2)cc1 | . | ? | 0 | 11µM* | -4% | .
Cc1cc(=O)oc2cc(N3C(=O)CC(Cc4ccccc4)C3=O)ccc12 (stereo not given) | -5% | ? | -27 | -6% | -20% | 8%
CCCCOc1ccc(CNC(=O)CCCN2C(=O)CSc3c2c(C)nn3-c2ccccc2)cc1 | . | -21% | -70* | -15% | -16% | .
CC(C)c1c(C(=O)N/N=C/C2CC=CCC2)nnn1-c1nonc1N (stereo not given) | . | ? | 12 | -8% | -10% | 6%
Cc1cc(C)c2c(NC(=O)c3ccccc3Cl)c(C(=O)NCc3ccc(Cl)cc3)sc2n1 | . | -9% | -38 | ? | -25% | .
O=C(CCc1ccc(S(=O)(=O)NCCc2ccccc2)cc1)N1CCN(Cc2ccc3c(c2)OCO3)CC1 | 0% | . | -89* | . | . | .
COc1ccc(/C=N/NC(=O)c2ccc(OC)c(OC)c2)cc1COc1c(F)c(F)c(F)c(F)c1F | . | -18% | -5 | -10% | -5% | 3.5µM*
CCOC(=O)[C@H]1[C@H]2COc3cc(OC)ccc3[C@@H]2N2C(=O)c3cc(F)ccc3NC(=O)[C@@]12C | . | 26% | -16 | -3% | -27% | 1%
Cc1nn(-c2ccccc2)c2nc(-c3cccs3)cc(C(=O)NN)c12 | 1% | . | ? | . | -24% | ?

Source: PubChem
